Holding throughout (test): NCI-60 one-dose screen, 48 h (100 = growth as untreated, 0 = no growth, -100 = all killed)
Holding throughout (conditions): 10 µM unless noted

Assay [1] deals with SK-MEL-2 melanoma.
The test system of assay [2] is SN12C renal.
The subject of assay [3] is UO-31 renal.
Assay [4] concerns TK-10 renal.
Assay [5] deals with ACHN renal.
Assay [6] concerns CAKI-1 renal.
Assay [7] relates to A498 renal.
Assay [8] has as its system HL-60(TB) leukemia.
In assay [9] the test system is CCRF-CEM leukemia.

Where “and” joins values, the source holds several entries; their conditions need not be identical. Equal entries are not always repeated. About 83,000 compounds went through this panel and 20% of them were active in at least one assay; those are over-represented in the sample as a whole.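 Negative percent growth values reflect cell death: -40 means 40% of the cells present at the start died, and -100 means all died.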 A number with no mark means an inactive call. Calls of active or inactive are those of the source. How the source made its calls: active means growth percent below 10; inactive means the rest.

This note sets out measurements from PubChem BioAssay (NCI).

For `NC(=O)Oc1cc(OC(N)=O)cc(N(CCCl)CCCl)c1`, the growth in assay [1] was 93.2%; in [2], 37.5%; in [3] it was 34.5%; in [4], 103%; in assay [5] it was 15.7%; in [6], -24.7% (active). The results for the growth in assay [7], in assay [8] and in assay [9] were 77.6%, 15.1% and 13.4%, respectively.

Consider `C=CC[PH+](c1ccccc1)c1ccccc1.C=CC[PH+](c1ccccc1)c1ccccc1.[Pt+2].[S-]c1nc2ccccc2[nH]1.[S-]c1nc2ccccc2[nH]1`, for which the growth in [1] is -72.9% (active); in [2], -4.98% (active); in assay [3], 35.2%; in assay [4] it was -12.2% (active); in assay [5], 42.3%; in assay [6], 25%. For the same compound, the growth in [7] was -16.1% (active); in assay [8], -20.8% (active); in assay [9] it was 6.12% (active).

Consider `CC1(C)N=C(N)N=C(N)N1c1ccc(CCC(=O)Nc2ccc(S(=O)(=O)F)cc2)cc1`, for which the growth in assay [1] is 50.4%; in assay [2], 33.4%; in assay [3], 82.3%; in assay [4], 24.3%; in assay [5], 64.5%; in [6], 28.8%. In addition, the growth in [7] was 60.3%; in assay [8] it was 18.8%; in assay [9], 18.9%.

Regarding `CNC(=O)Oc1ccc(Cl)cc1SSc1cc(Cl)ccc1OC(=O)NC`, the growth in assay [1] is 77.5%; in assay [2] it was 70.9%; in [3], 64.6%; in assay [5] it was 87.2%; in [6] it was 97.1%; in assay [7] it was 98%. In addition, the figures for the growth in [8] and in assay [9] were 61.3% and 50.7%, respectively.

In the case of `CC(C)CCC1C(=O)NC(=O)NC1=O`, the growth is 81.8% in [1]; 96.3% in assay [2]; 86.9% in assay [3]; 84.5% in [4]; 102% in assay [6]; 86.6% in [7]. Moreover, the growth in assay [8] was 99.7%; in [9], 106%.

Take `C[C@]12CC[C@@H](OC(=O)N(CCCl)N=O)C[C@@H]1CC[C@@H]1[C@@H]2CC[C@]2(C)C(=O)CC[C@@H]12`: the growth is 37.8% in assay [1]; 43% in [2]; 49.9% in assay [3]; 81.8% in [4]; 21.7% in [5]; 20.7% in assay [6]. In addition, the values for the growth in assay [7], in [8] and in assay [9] were -10.1% (active), -21.8% (active) and 26.6%, respectively.

Regarding `COc1ccc2c(c1)c(-c1nc(-c3cn(C)c4ncccc34)cs1)cn2CCCCN1CCOCC1`, the growth in assay [1] was 64.4%; in [2] it was 68%; in assay [3], 34%; in assay [4], 69.9%; in assay [5], 32%; in assay [6], 41.4%. The growth in [7] was 58.1%; in [8], 24.7%; in assay [9], 2.06% (active).

Take `N#CCc1ccc(CC#N)cc1`: the growth in [1] was 99.4%; in [2], 86.7%; in assay [3], 89.8%; in assay [5], 103%; in assay [6] it was 97.1%; in [7] it was 78.8%. For the same compound, the growth in [8] is 92.9%; in assay [9], 100%.

For `CCCCOCCOP(=O)(OCCOCCCC)OCCOCCCC`, the growth in assay [1] was 114%; in [2] it was 98%; in assay [3], 100%; in assay [4], 96.1%; in assay [5], 102%; in [6], 98%. For the same compound, the growth in assay [7] is 89.1%; in assay [8], 84.1%; in assay [9], 110%.

Consider `O=[N+]([O-])c1cc(Br)c(O)c(Br)c1`, for which the growth in [1] was 108%; in assay [2], 106%; in assay [3], 87.5%; in assay [4] it was 100%; in assay [5], 118%; in assay [6], 108%. In addition, the results for the growth in [7], in assay [8] and in assay [9] were 70.1%, 119% and 100%, respectively.

Consider `CC(Oc1ccc(-c2ccccc2)cc1)C(=O)O` (stereo unspecified), for which the growth in [1] was 107%; in assay [2], 104%; in [3], 91.8%; in assay [5], 104%; in assay [6], 99.2%; in assay [7], 77.7%. For the same compound, the figures for the growth in assay [8] and in [9] were 97.3% and 98.4%, respectively.

Consider `C[N+]1(C)CCCC1c1cccnc1` (stereo unspecified), for which the growth was 112% in assay [1]; 99.8% in assay [2]; 99.7% in assay [3]; 111% in assay [4]; 114% in [5]; 98.2% in [6]. Further, the growth in [8] was 117%; in [9], 97.6%.

In the case of `N#CC(N)c1ccccc1` (stereo unspecified), the growth in [1] was 122%; in assay [2], 104%; in assay [3] it was 86.3%; in assay [4] it was 109%; in assay [5], 105%; in assay [6], 102%. The growth in [7] is 81.2%; in [8] it was 102%; in [9] it was 107%.

As to `CCCCCCCCCCCCCCCCCCn1cc[n+](C)c1`, the growth is -61.3% (active) and -51.7% (active) in assay [1]; -52.5% (active) and -68.4% (active) in assay [2]; -61.4% (active) and -66.1% (active) in assay [3]; -70.2% (active) and -72.4% (active) in assay [4]; -67.3% (active) and -78.6% (active) in assay [6]; -50.9% (active) and -44.9% (active) in assay [7]. Also, the growth in [8] is 3.76% (active) and 2.22% (active); in [9], 34% and 67.8%.

Take `CCOP(=O)(NC)OCC`: the growth in assay [1] is 124%; in [2], 106%; in assay [3], 92.2%; in assay [5], 108%; in assay [6] it was 111%; in [7], 74.3%. For the same compound, the growth is 73.9% in assay [8] and 93.4% in assay [9].

In the case of `CO[C@H]1[C@H](O[C@@H]2C[C@@H]3C/C=C/C(=O)O[C@@H](CO)C[C@H](O)[C@@H]4C[C@H](C)[C@H](C/C=C\C=C\[C@H](C)C[C@H](C2)O3)O4)O[C@@H](C)[C@H](O)[C@H]1O`, the growth in [1] was 68.8%; in assay [2], 62.6%; in assay [3], 33.3%; in [4], 32.2%; in assay [6], 61.6%; in assay [7], 60.6%. Also, the growth is 33.2% in assay [8] and 58.7% in assay [9].

As for `ClC1OC(Cl)(Cl)C(Cl)(Cl)OC1(Cl)Cl` (stereo unspecified), the growth in [1] is 113%; in [2], 95.1%; in assay [3], 81.4%; in assay [4] it was 107%; in assay [6], 99%; in [7], 131%. Further, the growth in [8] was 125%.

On to `C/C(=C(\c1ccc(OCCN2CCOCC2)cc1)c1ccc(OC(=O)Cc2ccccc2)cc1)c1ccc(Cl)cc1`, for which the growth in assay [1] is 81.5%; in [2] it was 91.2%; in assay [3], 85.5%; in assay [4], 90.8%; in assay [5], 112%; in assay [6], 78.7%. For the same compound, the growth was 96.8% in [7], 82.9% in assay [8] and 84.9% in assay [9].

`Oc1ccc(O)c(Cl)c1`: the growth in assay [1] was 102%; in assay [2], 89.7% and 99.6%; in assay [3] it was 56.6% and 75.2%; in assay [4] it was 124% and 110%; in assay [5] it was 95.9% and 101%; in assay [6], 93.4% and 101%. Besides, the growth in assay [7] was 109% and 98.6%; in [8], 12.3% and 94.8%; in [9], 15.5% and 64.5%.

Consider `Oc1ccccc1C=NCCN=Cc1ccccc1O`, for which the growth in [1] was 106%; in [2], 102%; in assay [3], 92.3%; in assay [4] it was 104%; in assay [6], 102%; in [7] it was 77.9%. Besides, the values for the growth in assay [8] and in [9] were 115% and 90%, respectively.

With `CC1(C)N(Nc2ccccc2)C(=O)C2CCCN21` (stereo unspecified), the growth is 84% in assay [1]; 91.5% in [2]; 32.2% in assay [3]; 59.6% in assay [4]; 6.09% (active) in [6]; 96.5% in [7]. For the same compound, the growth in [8] is -31.4% (active); in [9], 18.5%.

Regarding `CC1=C2[C@H]3OC(=O)[C@@H](C)[C@@H]3CC[C@@]2(C)C=CC1=O`, the growth in assay [1] was -0.59% (active); in assay [2], 100%; in assay [3], 99.2%; in [4], 107%; in assay [5], 95.7%; in [6], 112%. Further, the growth in assay [7] is 125%; in assay [8] it was 87.3%; in assay [9], 94.6%.

With `CC1(C)C2CCC1(CS(=O)(=O)O)C(=O)C2` (stereo unspecified), the growth in assay [1] is 107% and 106%; in assay [2], 87.1% and 111%; in assay [3], 86% and 110%; in assay [5], 95.9% and 105%; in assay [6], 97.5% and 84.5%; in assay [7], 84.3% and 96.9%. Also, the growth in assay [8] is 104% and 80.1%; in [9], 96.1% and 103%.

On to `CC[C@H](C)[C@H](NC(=O)CN(C)C)C(=O)N(C)[C@H](C[C@@H](OC(C)=O)c1nc(C(=O)NC23C4C5C2C2C3C4C52C(=O)OC)cs1)C(C)C` (stereo partly specified), for which the growth in assay [1] was 34%; in assay [2] it was 31.8%; in assay [3], 54.9%; in assay [4], 57.7%; in [5] it was 42.6%; in assay [6] it was 44.8%. Besides, the values for the growth in assay [7], in assay [8] and in assay [9] were -1.71% (active), -26.5% (active) and 6.24% (active), respectively.

Turning to `CN(C)c1ccc(N)cc1`, the growth was 94.2% and 71.7% in [1]; 96.2% and 64.7% in [2]; 75% in assay [3]; 117% and 26.5% in assay [4]; 99.5% and 64.9% in [5]; 78.2% in assay [6]. The growth in [7] was 108% and 62.7%; in [8] it was 95.1% and 38.5%; in assay [9], 87.5% and 36%.

On to `O=S(=O)(F)c1cccc(Cl)c1C[P+](c1ccccc1)(c1ccccc1)c1ccccc1`, for which the growth in assay [1] is 97.1%; in assay [2] it was 102%; in assay [3], 88.3%; in assay [4] it was 116%; in [6], 94.4%; in [7] it was 122%. The growth in assay [8] is 98.9%; in assay [9], 86.7%.

Turning to `CN1CCN(c2ccc(Cl)cc2)CC1`, the growth in [1] is 18.1%; in assay [2], 90.7%; in [3], 86.1%; in assay [4] it was 102%; in assay [5] it was -11.9% (active); in assay [6] it was 24.1%. For the same compound, the growth in assay [7] was 97%; in assay [8], 48.7%; in assay [9], 87.3%.

As to `C=CCOC(=O)C(Br)CC` (stereo unspecified), the growth in assay [1] was 106%; in assay [2], 111%; in [3], 94.6%; in [4], 103%; in [5], 100%; in assay [6], 101%. The growth is 90.4% in assay [7], 101% in assay [8] and 107% in [9].

On to `O=C1CCCCC1CN1CCCCC1` (stereo unspecified), for which the growth was 99.9% in assay [2]; 88.7% in assay [3]; 90.4% in [4]; 102% in assay [5]; 102% in [6]; 96.6% in [7]. Also, the growth in assay [8] is 93.4%; in assay [9], 98.7%.
